Results on 29 compounds are retold here after PubChem BioAssay (Tox21).

Records with an inconclusive call do not appear. Unmarked numbers belong to inactive results. The source made the active and inactive calls. Unless noted, calls follow the shape of the dose curve; as a rule, active = well fitted curve in the direction sought with a large enough effect in the repeat runs; inconclusive = weak or mixed curves; inactive = no such curve, though single readings can be large; an effect the other way counts as inactive or inconclusive.

Test [1] can be described thus: qHTS assay to identify small molecule agonists of the peroxisome proliferator-activated receptor delta (PPARd) signaling pathway - cell viability counter screen (AID 743211). Also: nearly all actives have a fitted effect of over 55% in size. A digest of the protocol: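 Counter screen for cytotoxicity run in parallel with the PPARd reporter screen. Beta-lactamase reporter HEK293H cells exposed to compounds 17 h; ATP-based CellTiter-Glo luminescence quantified viability.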
Background: Quantitative high-throughput screening tests each substance at several concentrations.

The target in test [2] is Peroxisome proliferator-activated receptor delta (Homo sapiens) (UniProt Q03181). Briefly: qHTS assay to identify small molecule agonists of the peroxisome proliferator-activated receptor delta (PPARd) signaling pathway (AID 743212; calls by dose curve; also: potency is read from the fitted curve at half-maximal effect). A digest of the protocol:
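GeneBLAzer UAS-bla HEK293H cells carrying a PPARδ construct were exposed to compounds at 37 °C. Beta-lactamase activity was read by FRET fluorescence after 2 h at room temperature with LiveBLAzer B/G substrate.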

The target is the same in test [3]. Briefly: qHTS assay to identify small molecule antagonists of the peroxisome proliferator-activated receptor delta (PPARd) signaling pathway (AID 743215; active = well fitted inhibition curve with a large enough effect in the signal ratio in the repeat runs, not every such curve was filed as active; the % refers to the signal ratio;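 also: cells stimulated with agonist L165041 at 300 nM final during compound exposure; series mostly up to about 62 µM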). A digest of the protocol: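 HEK293H UAS-bla, PPARd; agonist L165041 300 nM final with cpd in DMSO; 37 C 17 h; FRET substrate, RT 2 h; fluorescence intensity.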
Test [4] can be described thus: qHTS assay to identify small molecule agonists of the farnesoid-X-receptor (FXR) signaling pathway - cell viability counter screen (AID 743218). Also: nearly all actives have a fitted effect of over 45% in size. The procedure, abridged:
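Parallel cytotoxicity test: compound-treated (16 h, 37 C) HEK 293T FXR-bla reporter cells were lysed with CellTiter-Glo and luminescence recorded.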

Test [5] in a line: qHTS assay to identify small molecule antagonists of the farnesoid-X-receptor (FXR) signaling pathway - cell viability counter screen (AID 743221; active = well fitted cell-killing curve with a large enough effect in the repeat runs, not every such curve was filed as active; also: nearly all actives have a fitted effect of over 50% in size). The procedure, abridged:
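Multiplexed counter screen: viability of FXR-bla HEK 293T cells under agonist stimulation by chenodeoxycholic acid (50 uM, final) and test compound for 16 h at 37 C, measured by CellTiter-Glo luminescence in the reporter wells.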

In test [6] the target is Vitamin D3 receptor (Homo sapiens) (UniProt P11473). Briefly: qHTS assay to identify small molecule agonists of the vitamin D receptor (VDR) signaling pathway (AID 743222; calls by dose curve). A digest of the protocol:
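In VDR-bla cells, compound-induced beta-lactamase expression is quantified by FRET substrate fluorescence. Treatment lasts 16 h at 37C; substrate develops 2 h at room temperature.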

Test [7] shares this target. Briefly: qHTS assay to identify small molecule antagonists of the vitamin D receptor (VDR) signaling pathway (AID 743223; active = well fitted inhibition curve with a large enough effect in the signal ratio in the repeat runs, not every such curve was filed as active; the % refers to the signal ratio). A digest of the protocol:
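Cells carrying a VDR-driven beta-lactamase reporter (VDR-bla) were co-treated with compound and 3 nM final 1alpha,25-dihydroxyvitamin D3 for 16 h at 37C; reporter activity was measured as FRET substrate fluorescence after 2 h at room temperature.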

The target in test [8] is Bile acid receptor (Homo sapiens) (UniProt Q96RI1). Put plainly: qHTS assay to identify small molecule antagonists of the farnesoid-X-receptor (FXR) signaling pathway (AID 743217; active = well fitted inhibition curve with a large enough effect in the signal ratio in the repeat runs, not every such curve was filed as active; the % refers to the signal ratio). The procedure, abridged: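 GeneBLAzer FXR-UAS-bla HEK 293T, CDCA-stimulated (50 uM final). Compound treatment 16 h, 37 °C. Detection: beta-lactamase cleavage of B/G FRET substrate, fluorescence.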

For test [9] the target is unchanged. Put plainly: qHTS assay to identify small molecule agonists of the farnesoid-X-receptor (FXR) signaling pathway (AID 743220; active = well fitted activation curve with a large enough effect in the signal ratio in the repeat runs, not every such curve was filed as active; the % refers to the signal ratio). A digest of the protocol: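 Beta-lactamase reporter under UAS control in GeneBLAzer FXR HEK 293T cells (5000/well) measured with LiveBLAzer FRET substrate after 2 h at room temperature. Compound exposure lasted 16 h at 37C.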
A short description of test [10]: qHTS assay to identify small molecule antagonists of the peroxisome proliferator-activated receptor delta (PPARd) signaling pathway - cell viability counter screen (AID 743213). Also: nearly all actives have a fitted effect of over 50% in size. The procedure, abridged: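 PPARd-bla HEK293H cells (3000/well) got compound plus 300 nM L165041 agonist for 17 h at 37 C. Viability in the same wells came from CellTiter-Glo luminescence after 30 min at room temperature.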

Sequence of Bile acid receptor (Homo sapiens) (Q96RI1 whole entry, looked up): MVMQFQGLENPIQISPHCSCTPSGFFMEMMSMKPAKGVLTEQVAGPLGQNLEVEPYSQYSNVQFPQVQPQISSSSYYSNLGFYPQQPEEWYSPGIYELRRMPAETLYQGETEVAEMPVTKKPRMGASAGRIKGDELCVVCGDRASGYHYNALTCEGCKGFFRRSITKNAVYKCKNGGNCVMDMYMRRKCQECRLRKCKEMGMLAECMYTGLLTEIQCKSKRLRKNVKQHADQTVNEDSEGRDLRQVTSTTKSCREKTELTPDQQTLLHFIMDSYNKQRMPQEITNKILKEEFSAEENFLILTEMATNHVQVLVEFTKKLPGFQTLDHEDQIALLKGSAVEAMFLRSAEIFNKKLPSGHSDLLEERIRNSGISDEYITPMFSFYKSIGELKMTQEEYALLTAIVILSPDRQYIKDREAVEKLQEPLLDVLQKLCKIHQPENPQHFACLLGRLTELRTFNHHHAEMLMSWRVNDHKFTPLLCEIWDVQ
Sequence of Vitamin D3 receptor (Homo sapiens) (P11473 whole entry, looked up): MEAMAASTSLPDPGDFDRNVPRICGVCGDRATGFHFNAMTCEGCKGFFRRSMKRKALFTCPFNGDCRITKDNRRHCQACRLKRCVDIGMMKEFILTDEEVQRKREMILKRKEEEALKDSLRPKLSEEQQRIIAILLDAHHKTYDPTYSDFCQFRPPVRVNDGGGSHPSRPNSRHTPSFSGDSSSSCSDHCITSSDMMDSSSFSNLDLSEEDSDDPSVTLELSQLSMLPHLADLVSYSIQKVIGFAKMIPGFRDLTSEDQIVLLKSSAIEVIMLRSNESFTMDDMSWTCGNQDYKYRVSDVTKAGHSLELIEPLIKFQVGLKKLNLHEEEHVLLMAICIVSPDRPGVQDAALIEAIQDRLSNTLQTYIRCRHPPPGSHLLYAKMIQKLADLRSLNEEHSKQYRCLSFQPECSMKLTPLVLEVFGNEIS
Sequence of Peroxisome proliferator-activated receptor delta (Homo sapiens) (Q03181 whole entry, looked up): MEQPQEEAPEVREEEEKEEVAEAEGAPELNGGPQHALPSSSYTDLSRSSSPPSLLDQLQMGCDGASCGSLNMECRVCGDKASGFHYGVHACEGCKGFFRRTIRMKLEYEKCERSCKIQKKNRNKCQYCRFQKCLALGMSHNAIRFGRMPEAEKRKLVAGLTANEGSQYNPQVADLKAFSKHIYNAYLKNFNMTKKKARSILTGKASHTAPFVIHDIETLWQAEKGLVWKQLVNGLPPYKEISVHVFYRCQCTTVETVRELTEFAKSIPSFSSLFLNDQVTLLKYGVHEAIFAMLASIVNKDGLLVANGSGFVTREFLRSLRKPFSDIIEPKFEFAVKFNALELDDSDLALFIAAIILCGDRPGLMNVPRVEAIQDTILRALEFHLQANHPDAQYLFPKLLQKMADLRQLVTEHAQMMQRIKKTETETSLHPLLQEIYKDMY

As to `C=CC[N+](C)(C)CC=C`, the compound was called inactive in [1], in [3], in [4], in test [5], in test [6] and in test [7]. The Potency entry in test [2] is “inactive”.
With `CC(C)(Oc1ccc(CCNC(=O)c2ccc(Cl)cc2)cc1)C(=O)O`, the outcome in test [1], in test [3], in test [8], in [4], in test [9] and in [5] was inactive. The call in test [7] was inactive. Moreover, the Potency in test [2] is 38.9 µM (active).
For the compound `CCCCOC(=O)c1ccc(N)cc1`, the call in test [1], in [10], in test [3], in test [4], in test [5] and in test [6] was inactive. The outcome in [7] was inactive. In addition, in test [2], the Potency result is “inactive”.
As to `CCCCCCCCCCCCCCCCO`, the call in test [1], in test [10], in [3], in test [4], in test [5] and in [6] was inactive. For the same compound, the outcome in test [7] was inactive. Further, in [2], the Potency entry is “inactive”.
`COC(=O)CCCC(=O)OC`: the call in test [1], in test [3], in [8], in test [4], in test [9] and in test [5] was inactive. Moreover, in [7], the outcome was inactive. Besides, the Potency result in [2] was “inactive”.
For `CCNC(=S)NCC`, the call in [1], in [3], in test [4], in test [5], in test [6] and in test [7] was inactive. In addition, the Potency result in test [2] is “inactive”.
As for `Cc1ccc2ncccc2c1`, the outcome in [1], in test [3], in test [4] and in test [5] was inactive. Also, in [2], the Potency result was “inactive”.
Take `CC(C)=CCl`: the compound was called inactive in [1], in test [10], in test [8], in test [4], in test [9] and in test [5]. The compound was classed as inactive in test [6] and in [7]. The Potency entry in test [2] was “inactive”.
In the case of `CCCCCCCCCCN`, the call in [1], in test [3], in test [4] and in test [5] was inactive. For the same compound, the Potency result in test [2] is “inactive”.
In the case of `CCNc1cccc(C)c1`, the compound was classed as inactive in test [1], in test [3], in test [4], in test [5], in test [6] and in [7]. In [2], the Potency result was “inactive”.
In the case of `Cc1ccc(S(=O)(=O)N=C=O)cc1`, the compound was called inactive in test [1], in [10], in test [3], in [4], in test [5] and in test [6]. In test [7], the compound was called inactive. In addition, in [2], the Potency entry was “inactive”.
With `O=C(O)/C=C/C(=O)O`, the compound was called inactive in test [1], in test [3], in test [4], in test [5], in test [6] and in test [7]. For the same compound, the Potency entry in test [2] is “inactive”.
With `CC1(C)S[C@@H]2[C@H](NC(=O)COc3ccccc3)C(=O)N2[C@H]1C(=O)O`, the compound was called inactive in [1], in test [3], in test [4] and in test [5]. Besides, the Potency entry in test [2] was “inactive”.
With `CC(C)CC(C)O` (stereo not given), the call in test [1], in test [3], in test [8], in [4], in test [9] and in [5] was inactive. For the same compound, the outcome in test [7] was inactive. In addition, the Potency entry in test [2] is “inactive”.
Regarding `O=[N+]([O-])c1ccc2nc[nH]c2c1`, the compound was classed as inactive in test [1], in [3], in test [8], in test [4], in test [9] and in test [5]. In addition, the Potency entry in [2] is “inactive”.
On to `O=C(OCC1CCC2OC2C1)C1CCC2OC2C1` (stereo not given), for which the outcome in test [1], in [3], in test [4] and in test [5] was inactive. In addition, the Potency entry in test [2] was “inactive”.
`CN(C)c1ccc(O)c2c1C[C@H]1C[C@H]3[C@H](N(C)C)C(=O)C(C(N)=O)=C(O)[C@@]3(O)C(=O)C1=C2O`: the call in test [1], in test [10], in [3], in test [4], in test [5] and in test [7] was inactive. Also, in test [2], the Potency result was “inactive”.
Turning to `COc1ccc(OC)cc1`, the compound was classed as inactive in [1], in test [10], in test [3], in test [4], in test [5] and in [7]. Moreover, the Potency result in test [2] is “inactive”.
Turning to `CCCCCCCCCCCC(=O)OC`, the outcome in test [1], in test [3], in test [8], in test [4], in [9] and in test [5] was inactive. Moreover, in test [7], the compound was called inactive. For the same compound, the Potency result in [2] is “inactive”.
Regarding `CCCCCC(=O)O`, the compound was called inactive in [1], in test [10], in [3], in test [4], in [5] and in [6]. Moreover, the compound was classed as inactive in test [7]. The Potency entry in [2] was “inactive”.
Take `O=C(O)c1cc2ccccc2cc1O`: the result in test [1], in [10], in [3], in test [4], in test [5] and in test [7] was inactive. Also, in [2], the Potency result was “inactive”.
As to `CCCCCCC=O`, the call in test [1], in [10], in [3], in test [4], in test [5] and in test [6] was inactive. Moreover, in test [7], the outcome was inactive. The Potency entry in test [2] was “inactive”.
As to `CN(C)c1ccc(Cc2ccc(N(C)C)cc2)cc1`, the compound was called inactive in test [1], in [3], in test [8], in [4], in test [9] and in test [5]. Also, the outcome in test [6] and in [7] was inactive. Further, the Potency entry in test [2] is “inactive”.
For `Clc1ccccn1`, the result in test [1], in test [3], in [8], in test [4], in test [9] and in test [5] was inactive. Besides, the outcome in test [7] was inactive. Also, the Potency result in test [2] is “inactive”.
Take `COC(=O)c1cccnc1`: the outcome in [1], in test [3], in [4], in test [5], in test [6] and in test [7] was inactive. Moreover, in test [2], the Potency result is “inactive”.
Turning to `Cc1ccc(C(C)C)c(O)c1`, the compound was called inactive in [1], in test [10], in test [3], in test [4], in test [5] and in [6]. In addition, in [7], the result was inactive. In addition, the Potency result in test [2] was “inactive”.
As for `CC(=O)OCc1ccccc1`, the call in test [1], in [3], in test [4], in [5] and in test [7] was inactive. Besides, the Potency entry in [2] is “inactive”.
As to `O=C(O)c1ccc(S(=O)(=O)N(Cl)Cl)cc1`, the outcome in test [1], in test [10], in [8], in test [4], in test [9] and in [5] was inactive. Moreover, the compound was called inactive in test [7].
Consider `CN1C(=O)CC[C@H]1c1cccnc1`, for which the outcome in test [1], in test [4] and in [5] was inactive.
